Laboratory results from PubChem BioAssay AID1159580 (chemical genetic matrix, 2015).
Where “and” joins values, the source holds several entries; their conditions need not be identical. Equal values may be shown once. Screen size: about 5,500 compounds; about 2,000 (36%) were called active. Another 18% or so got no clear call; they are omitted. Cut-off read from the data, not from the text of the source: active = normalized growth mostly below about 0.91 (no sharp cut-off); inconclusive = no clear call, values can overlap the other calls; inactive = mostly above about 0.92. The list shows a part of the results.

Experiment: chemical genetic growth profiling, strain panel (AID 1159580);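 note: tested at 20 µM; growth read once vehicle control cultures reached saturation at 30 °C; 1 = growth at the plate median or of vehicle wells; lower values mean less growth of the strain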
Settings: S. cerevisiae deletion strains, growth OD

Measured: normalized growth

CC(C)(C)NCC(O)c1cc(O)cc(O)c1 (stereo not drawn)
inactive: locus YAL013W, strain DEP1, active compounds read low 1 | locus YAL021C, strain ccr4, active compounds read low 0.975 | locus YAL026C, strain drs2, active compounds read low 0.979 | locus YAL030W, strain snc1, active compounds read low 0.98 | locus YAL040C, strain CLN3, active compounds read low 0.976 | locus YBL061C, strain skt5, active compounds read low 0.963 | locus YBR009C, strain hhf1, active compounds read low 1.01 | locus YBR021W, strain FUR4, active compounds read low 1 | locus YBR023C, strain chs3, active compounds read low 0.972 | locus YBR171W, strain sec66, active compounds read low 0.986 | locus YBR229C, strain ROT2, active compounds read low 0.996 | locus YBR231C, strain swc5, active compounds read low 0.997 | locus YBR279W, strain paf1, active compounds read low 0.98 | locus YCL011C, strain gbp2, active compounds read low 0.985 | locus YCL016C, strain dcc1, active compounds read low 0.967 | locus YCL029C, strain bik1, active compounds read low 0.987 | locus YCL061C, strain MRC1 (second series), active compounds read low 0.988 | locus YCL069W, strain vba3, active compounds read low 0.988 | locus YCR088W, strain abp1, active compounds read low 0.984 | locus YDL005C, strain med2, active compounds read low 0.959 | locus YDL035C, strain GPR1, active compounds read low 0.994 | locus YDL040C, strain nat1, active compounds read low 0.973 | locus YDL074C, strain BRE1, active compounds read low 1.02 | locus YDL101C, strain DUN1, active compounds read low 0.987 | locus YDL134C, strain PPH21, active compounds read low 1 | locus YDL192W, strain arf1, active compounds read low 0.971 | locus YDR001C, strain nth1, active compounds read low 0.982 | locus YDR069C, strain doa4, active compounds read low 0.993 | locus YDR101C, strain arx1, active compounds read low 0.977 | locus YDR137W, strain rgp1, active compounds read low 0.962 | locus YDR159W, strain sac3, active compounds read low 0.983 | locus YDR162C, strain NBP2, active compounds read low 0.995 | locus YDR195W, strain ref2 0.998 | locus YDR297W, strain sur2, active compounds read low 0.99 | locus YDR318W, strain mcm21, active compounds read low 0.979 | locus YDR334W, strain swr1, active compounds read low 0.964 | locus YDR335W, strain msn5, active compounds read low 0.984 | locus YDR363W, strain ESC2, active compounds read low 0.957 | locus YDR388W, active compounds read low 0.988 | locus YDR392W, strain spt3, active compounds read low 0.883 | locus YDR502C, strain sam2, active compounds read low 0.978 | locus YEL003W, strain gim4, active compounds read low 0.992 | locus YEL037C, strain rad23, active compounds read low 0.972 | locus YEL061C, strain CIN8 (second series), active compounds read low 0.977 | locus YEL061C, strain CIN8, active compounds read low 0.994 | locus YER002W, strain NOP16, active compounds read low 1.01 | locus YER015W, strain faa2, active compounds read low 0.987 | locus YER016W, strain bim1, active compounds read low 0.946 | locus YER110C, active compounds read low 0.97 | locus YER111C, strain swi4, active compounds read low 0.967 | locus YER155C, strain BEM2 (second series), active compounds read low 0.975 | locus YER155C, strain BEM2, active compounds read low 0.991 | locus YER167W, strain BCK2, active compounds read low 0.993 | locus YFR010W, strain ubp6, active compounds read low 0.999 | locus YGL078C, strain dbp3, active compounds read low 0.981 | locus YGL086W, strain mad1, active compounds read low 0.987 | locus YGL167C, strain pmr1, active compounds read low 0.986 | locus YGL173C, strain kem1, active compounds read low 0.971 | locus YGL227W, strain vid30, active compounds read low 0.98 | locus YGL240W, strain doc1, active compounds read low 1.02 | locus YGL248W, strain PDE1, active compounds read low 0.999 | locus YGL253W, strain hxk2, active compounds read low 0.962 | locus YGR078C, strain PAC10, active compounds read low 0.993 | locus YGR135W, strain pre9, active compounds read low 0.982 | locus YGR229C, strain SMI1, active compounds read low 0.972 | locus YGR252W, strain gcn5, active compounds read low 1.15 | locus YHR013C, strain ard1, active compounds read low 0.955 | locus YHR027C, strain rpn1, active compounds read low 0.993 | locus YHR030C, strain SLT2, active compounds read low 0.981 and 0.948 | locus YHR079C, strain IRE1 (second series), active compounds read low 0.981 | locus YHR079C, strain IRE1, active compounds read low 0.974 | locus YHR094C, strain hxt1, active compounds read low 0.975 | locus YHR129C, strain ARP1, active compounds read low 1 | locus YHR142W, strain chs7, active compounds read low 0.973 | locus YHR200W, strain rpn10, active compounds read low 0.987 | locus YIL066C, strain RNR3, active compounds read low 0.994 | locus YIL073C, strain SPO22, active compounds read low 0.938 | locus YIL125W, strain kgd1, active compounds read low 0.958 | locus YIR030C, strain dcg1, active compounds read low 0.992 | locus YJL092W, strain hpr5, active compounds read low 0.99 | locus YJL095W, strain BCK1 (second series), active compounds read low 1 | locus YJL095W, strain BCK1, active compounds read low 1.01 and 0.964 | locus YJL115W, strain asf1, active compounds read low 1 | locus YJL129C, strain trk1, active compounds read low 0.934 | locus YJL134W, strain LCB3, active compounds read low 0.987 | locus YJL154C, strain vps35, active compounds read low 0.974 | locus YJL164C, strain tpk1, active compounds read low 1 | locus YJL166W, strain qcr8, active compounds read low 1.02 | locus YJL168C, strain set2, active compounds read low 0.984 | locus YJL187C, strain SWE1 (second series), active compounds read low 0.976 | locus YJR043C, strain POL32, active compounds read low 1 | locus YJR066W, strain TOR1, active compounds read low 0.916 | locus YJR075W, strain HOC1, active compounds read low 0.98
